The supplement of paper PMC6555819

These sequences were tested on RARb homodimer (NR concentration 270 nM) (assay: PBM binding z-score (relative to random genomic background probes); higher = stronger binding; sequences stand for … in GC…GCGATTGACAGCGTAGAATGAAGG).
How it was run: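 Scanned fluorescence from custom Agilent 4×180K protein-binding microarrays was regression-normalized. Binding z-scores use random background probes as reference. Ligand-free nuclear receptor dimers were incubated on the arrays for 1 h and detected with antibodies against each partner (one per run).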

Sequence | PBM binding z-score
GCAGACAGGTGAAACGCAGGTAGCTCAGGGTGGC | -0.0117
AGAATGAGGTTAGGATCAGGGAAACAGAATACAT | 1.09
CAAACTAGGTCACCGGAAGGTCACAGTCCGCATG | 5.72
TGAATCAGGTTAAAGATCAGGGAACGTGGCGTCG | -7.29e-05
ATCGAAAGGTCGAGGTGAGTAAAGAGAAAGGGAA | 2.34
GCATATAGGTAATACCAGGTGAAAGTCCGATTGT | 0.327
CCGACTGGGGCAGAAAGGTAACCATACCATCCGG | 0.454
TCTTGTAGATCAACAGGAGGTTAAGAAAGATCGA | 0.548
GCTGCTAGGTCAACTAATGGTCAGCTAAAGCTCG | 3.51
GCGACTGGGGCAAGGCAGGTTACCATAAGGTTGG | 1.16
ATATGTAGGTTAACGGGTCATTCAGTTTGCGCAT | 2.84
GCTCGGAGAACAAGGTCAGAGCTTTGTCCGTAGA | 2.36
CCTTACGGGTCCCGAGGTTATAGCACGACGAGCG | 0.515
CCTTACGGGTCACGAGGTTATATCACGACGAGCG | 3.93
GATCGGAGGACAAGGTCAGAGCTTTGTCCGTAGA | 3.27
ATATGTAGGTTACATACGGGTCATTCAGGCTATG | 2.71
GCAAACAGGTGAAACGCAGGTAACTCAGGGTGGC | 0.0626
TCTTGTAGATCAACAGGAGGTCAAGAAAGATCGA | 3.47
TGAATGAGGTTAAAGATCAGGAAACGTGGCGTCG | 0.6
GCTGCTATGTCAACTGATGGTCAGCTAAAGCTCG | 0.659

Sequence | PBM binding z-score
TAGCCTAGTTCAGATCGGGCCAGTATACGCTATA | -0.206
TCTTGTAGATCACCAGGAGGTTAAGAAAGATCGA | 0.751
TGAATGAGGTTAAAGATCAGGGATCGTGGCGTCG | 0.409
TAGCCTAGGTCAGATCTGGCCAGTATACGCTATA | 1.82
TAGCCTAGGTCATGGGCCACTATACCACGCGAAC | 3.27
GCTGCTAGGTCAACTGATGGACAGCTAAAGCTCG | 3.12
CGTCCAAGGTCATAGGACGTCAGTGAAGACAGAT | 3.37
CGTGCAAGGTCAAGGTCAGTGAAAGAGACTCGAA | 5
ACTTACGGGTCAACGTGGTTATAGCACGCGTATA | 3.03
ACTAGCAGGCCAACGGTCACTCAAGATTAGTCCG | 1.57
ATCGAAAGGTCGTAGGTGAGTATACCCACCCGAA | 2.79
CCAACTGGGCCATCAGGTCATTGATATCAACGTT | 2.79
CGTCCAAGGTCATAGGCGGTCAGTGAAGACAGAT | 4.09
CCGACTAGGTTATGGGGCATTCAGGCAACGGTGA | 1.03
TTACCAAGGTGGAAGGTCGTTGATGCACGCCTTG | 0.907
CGTACAAGGTCAGCAGGTCAGTGAAAGCGACGTG | 5.11
CCTACTGGGCCATAAAGGTCATTGATGCCGATAA | 4.17
ATCGAAAGGTCGAAGGTGAGTAAACCCACCCGAA | 2.45
AGTCAAAATTCAGGACGAGGTAACGTAAAGCACG | -0.0538
GATACATGGTCAGCTAGAGGCCAGAGTATGGAAA | 0.679
